The supplement of paper PMC10981050
Where “and” joins values, the source holds several entries; their conditions need not be identical. Identical values can stand only once. Counter-ions that a name gives are not always drawn.

How the values were obtained:
Experiment in all cases: cell viability relative to vehicle control; higher = less cytotoxic
Details in all cases: 10 µM
[1] = tested on: K562
How it was run: (§1)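 Mutant clones made by CRISPR editing and their isogenic wild-type counterparts, from four leukaemia lines, were exposed to a single 10 µM dose of each library compound for 48 h. The supernatant was then removed and CellTiter-Glo luminescence was read. Viability was reported as percent of the on-plate vehicle control.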

[2] = tested on: MARIMO
How it was run: as §1

[3] = tested on: MOLM14
How it was run: as §1

[4] = tested on: OCI-AML2
How it was run: as §1

SMILES | cell viability ([1]; SRSF2 genotype: SRSF2 P95H/wt) | cell viability ([1]; SRSF2 genotype: SRSF2 wt/wt) [%] | cell viability ([2]; SRSF2 genotype: SRSF2 P95H/wt) [%] | cell viability ([2]; SRSF2 genotype: SRSF2 wt/wt) [%] | cell viability ([3]; SRSF2 genotype: SRSF2 P95H/wt) [%] | cell viability ([3]; SRSF2 genotype: SRSF2 wt/wt) [%] | cell viability ([4]; SRSF2 genotype: P95H/wt) [%] | cell viability ([4]; SRSF2 genotype: wt/wt) [%]
C[C@H](N=C(NC#N)Nc1cccc2ncccc12)c1ccccc1 | 99.3% and 100% | 97 | 104 | 107 | 97.6 | 98.4 | 108 | 112
COc1ccccc1N1CCN(CC(O)COc2cccc3ccccc23)CC1 (stereo not given) [Naftopidil Dihydrochloride] | 75.2% and 86.7% | 72.6 | 57 | 65.2 | 58.4 | 60.1 | 71.4 | 74.5
CC(C)[N+]1(C)[C@@H]2CC[C@H]1C[C@@H](OC(=O)C(CO)c1ccccc1)C2 (stereo not given in full) [Ipratropium bromide] | 113% and 109% | 105 | 99.5 | 105 | 99.8 | 105 | 99.1 | 118
CC(=O)c1cc2c(o1)C(=O)c1ccccc1C2=O [Napabucasin] | 0.4% and 0.37% | 0.39 | 3.59 | 2.73 | 0.37 | 0.39 | 0.4 | 0.39
C=CC(=O)Nc1cccc(Oc2nc(Nc3ccc(N4CCN(C)CC4)cc3)nc3ccsc23)c1 | 16.7% and 14.4% | 49.6 | 31.2 | 43.4 | 0.27 | 0.47 | 0.27 | 0.68
C=C1CCC[C@]2(C)C[C@@H]3OC(=O)C(C)=C3C[C@@H]12 [Atractylenolide II] | 107% and 105% | 99.7 | 96.8 | 102 | 101 | 106 | 103 | 106
Cc1ccc(C(=O)Nc2cccc(C(F)(F)F)c2)cc1Nc1nc(-c2cccnc2)nc2c1cnn2C | 65.9% and 77.9% | 64.2 | 46.1 | 60.5 | 91 | 110 | 87 | 82.7
CC[C@]1(O)C[C@H]2CN(CCc3c([nH]c4ccccc34)[C@@](C(=O)OC)(c3cc4c(cc3OC)N(C=O)[C@H]3[C@@](O)(C(=O)OC)[C@H](OC(C)=O)[C@]5(CC)C=CCN6CC[C@]43[C@@H]65)C2)C1 [Vincristine Sulfate] | 13.6% and 37% | 35.8 | 6.92 | 9.68 | 0.94 | 1.22 | 5.06 | 9.32
CC(=O)[C@H]1CC[C@H]2[C@@H]3CC=C4C[C@@H](O)CC[C@]4(C)[C@H]3CC[C@]12C [Pregnenolone] | 103% and 108% | 107 | 103 | 105 | 101 | 105 | 100 | 107
CC(CCc1ccccc1)NCC(=O)c1ccc(O)c(C(N)=O)c1 (stereo not given) [Labetalone hydrochloride] | 92.1% and 89.7% | 108 | 96.7 | 102 | 108 | 104 | 99.7 | 108
Cc1cc([N+](=O)[O-])ccc1NS(=O)(=O)c1cc(Cl)ccc1Cl | 79.9% and 88% | 86.3 | 96.4 | 92.9 | 92.3 | 90.9 | 93.1 | 97.1
NC(=O)c1cnc(NCCc2ccc(O)c(Cl)c2)nc1NCc1ccccc1 | 34.2% and 38.5% | 33.3 | 8.49 | 5.28 | 5.95 | 1.62 | 8.8 | 13.2
CC(=O)NC(Cc1ccc(O)cc1)C(=O)NC(CCCN=C(N)N)C(=O)NC(Cc1ccccc1)C(N)=O (stereo not given) | 87.2% and 83.5% | 85.6 | 84.2 | 88.4 | 87.3 | 85.4 | 87.9 | 87.5
O=C(NCCO[N+](=O)[O-])c1cccnc1 [Nicorandil (Ikorel)] | 101% and 99.9% | 108 | 108 | 108 | 93.4 | 99.1 | 82.1 | 94
OC[C@H]1O[C@@H](Oc2c(O)cc(O)cc2/C=C/c2ccc(O)cc2)[C@H](O)[C@@H](O)[C@@H]1O [Astragalus polyphenols] | 91% and 89.8% | 88.5 | 82.9 | 96.1 | 67.9 | 80.4 | 76.8 | 84.5
Nc1ncc(-c2ccnc(Nc3ccncc3)n2)c(CC2CC2)n1 | 69% and 73.7% | 74.2 | 69.8 | 66.9 | 44.8 | 43.8 | 43.3 | 45.2
Cc1c(C(C)C)c(=O)n(-c2ccccc2)n1C [Propyphenazone (4-Isopropylantipyrine)] | 101% and 105% | 97.5 | 94 | 105 | 94.3 | 101 | 86.9 | 97.4
O=C(O)CCNc1cc(N2CCc3ccccc3CC2)nc(-c2ccccn2)n1 | 108% and 104% | 99.5 | 102 | 107 | 108 | 107 | 106 | 111
CC1CCC2(O)C(C)(C)C3CCC2(C)C1C3 (stereo not given) [Patchouli alcohol] | 92.3% and 85.5% | 89.2 | 89.5 | 102 | 91.1 | 89.5 | 80.6 | 93
CC(=O)N1c2ccc(-c3ccc(C(=O)O)cc3)cc2[C@H](Nc2ccc(Cl)cc2)C[C@@H]1C | 59.6% and 63.6% | 74.7 | 23.6 | 28.7 | 16.3 | 14.4 | 7.87 | 17.8
